In the library only some 1.6% were active in any assay of this set; here they are far more common.
KCNQ2 pot = KCNQ2 (rat) channel potentiation | AID 2239 | CHO-K1 KCNQ2, FluxOR thallium flux fluorescence; hits give high values | 310,000 tested, 0.54% active | B-score at 10 µM | O88943;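 active means fluorescence ratio B-score at least 3 SD of library B-scores, with initial fluorescence B-score within 3 of them, cut at about 5.3 in these data; same plate scores as AID 2156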;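 further: B-score of peak minus minimum over baseline fluorescence ratio after K+ and Tl+ stimulus; positive B-score means potentiation of KCNQ2 with more thallium influx and brighter signal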
Target sequence (O88943 whole entry, looked up): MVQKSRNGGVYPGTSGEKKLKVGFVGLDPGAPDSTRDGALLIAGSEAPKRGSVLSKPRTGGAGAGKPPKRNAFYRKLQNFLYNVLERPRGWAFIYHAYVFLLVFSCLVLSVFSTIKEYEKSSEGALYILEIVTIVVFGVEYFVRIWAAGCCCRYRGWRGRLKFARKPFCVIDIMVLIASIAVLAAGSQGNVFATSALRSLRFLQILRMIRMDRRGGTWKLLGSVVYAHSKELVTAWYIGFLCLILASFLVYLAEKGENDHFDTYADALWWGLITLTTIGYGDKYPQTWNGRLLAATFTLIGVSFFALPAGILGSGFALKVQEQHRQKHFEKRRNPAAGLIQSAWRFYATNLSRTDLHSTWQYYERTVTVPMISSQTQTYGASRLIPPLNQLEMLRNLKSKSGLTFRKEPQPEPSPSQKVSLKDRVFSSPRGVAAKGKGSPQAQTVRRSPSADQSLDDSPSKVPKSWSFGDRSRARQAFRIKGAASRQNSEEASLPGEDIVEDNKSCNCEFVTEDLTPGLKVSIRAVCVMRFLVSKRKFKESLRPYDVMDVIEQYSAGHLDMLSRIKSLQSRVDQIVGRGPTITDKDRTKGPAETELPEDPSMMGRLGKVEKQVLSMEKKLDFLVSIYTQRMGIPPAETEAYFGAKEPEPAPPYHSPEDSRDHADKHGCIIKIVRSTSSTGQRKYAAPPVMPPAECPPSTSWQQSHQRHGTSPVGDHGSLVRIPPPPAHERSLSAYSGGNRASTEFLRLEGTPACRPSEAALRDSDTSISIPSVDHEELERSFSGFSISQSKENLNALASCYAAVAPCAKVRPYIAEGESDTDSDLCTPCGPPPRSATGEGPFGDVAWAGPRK
KCNQ2 inh = inhibitors of rat KCNQ2 potassium channel; B-score at 10 µM; AID 2156; 310,000 tested, 1.1% active; O88943; CHO-K1 KCNQ2, FluxOR thallium flux, 20 min; hits give low values;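 active means fluorescence ratio B-score at most minus 3 library SDs, with starting brightness B-score within 2 library SDs, cut at about -5.5 in these data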
Active calls of the source: *; i = inactive; nt = not tested or not shown.

SMILES | KCNQ2 pot | KCNQ2 inh
COc1ccc(C2=NS(=O)(=O)N(C)C(C(=O)N(C)Cc3ccccc3)=C2)cc1OC | nt | i
COC(=O)c1cc(=O)n(Cc2ccco2)c(=Nc2ccc(F)cc2)s1 | -6 | -6*
N#Cc1c(N2CCN(C(=O)c3ccccc3)CC2)nc(-c2ccccc2)c2c1CCCC2 | nt | i
Cc1ccccc1NC(=O)c1ccc(NC(=O)C2CCCO2)cc1 (centres undefined) | nt | i
COc1ccc(C)cc1NC(=O)c1ccc(S(=O)(=O)N2CCCCC2)cc1 | nt | i
Cc1ccc(CC(=O)N(Cc2ccccc2)c2ccccn2)cc1 | nt | i
Cc1c(Cl)cccc1NC(=O)Cc1ccc([N+](=O)[O-])cc1 | nt | i
CN(C)C1(CNC(=O)C2CCN(S(=O)(=O)c3ccccc3C(F)(F)F)CC2)CCCCC1 | 0.13 | i
CC(C)c1ccc(OCC(=O)N(c2ccccn2)C2CCCCC2)cc1 | nt | i
CC1CN(C(=O)C2(C)CC2(Br)Br)CC(C)O1 (centres undefined) | 0.79 | i
O=C(c1nn2c(C(F)(F)F)cc(-c3ccccc3)nc2c1Cl)N1CCN2CCCC2C1 (centres undefined) | nt | i
Oc1oc(-c2cccc3ccccc23)nc1/C=N/c1nccs1 | 9.4* | i
Cc1ccc(C(=O)N2CCN(Cc3ccc4c(c3)OCO4)CC2)o1 | 0.38 | i
Cc1cc(/C=C(/C#N)c2cccc(F)c2)c(C)n1-c1cccnc1 | -8 | -8*
Cc1ccc(C(=O)NNC(=O)c2ccc3ncccc3c2)cc1 | 0.55 | i
O=C(Nc1ccc(Cl)cc1Cl)c1ccc2ncsc2c1 | 0.93 | i
Cn1cc(SCC(=O)N2CCOCC2)c2ccccc21 | nt | i
O=C(NC(=S)N(CCc1ccccc1)CCc1ccccc1)c1ccco1 | 16* | i
Cc1c(C(=O)NN2CCCCC2)nn(-c2ccc(Cl)cc2Cl)c1-c1ccc(I)cc1 | -9.9 | -9.9*
CCOC(=O)c1cnc2ccc(C(=O)OC)cc2c1NCCc1ccc(OC)c(OC)c1 | nt | i
CCn1c(SCc2ccccc2Cl)nc2nc3c(cc2c1=O)CCCC3 | nt | i
COc1cccc(C(=O)Nc2sc3c(c2C#N)CCN(C(C)=O)C3)c1 | nt | i
CN(C)c1nc(SCC(=O)Nc2ccccc2)nc(N2CCOCC2)n1 | 6.4* | i
COC(=O)CCC(=O)OC1(C)C(=O)C=C2C=C(C3CC3)OC=C2C1=O (centres undefined) | nt | i
CC(=O)N(CCP(=O)(c1ccccc1)c1ccccc1)Cc1ccco1 | nt | i
SMILES | KCNQ2 pot | KCNQ2 inh
O=c1c(C=NCCN2CCNCC2)c(-c2ccccc2)[nH]n1-c1ccc([N+](=O)[O-])cc1 | -7 | -7*
O=C(Nc1sc2c(c1C(=O)O)CCC2)C(=O)N1CCOCC1 | 0.12 | i
COc1ccc2oc(C(=O)OCC(=O)N(C)C3CCS(=O)(=O)C3)c(C)c2c1 (centres undefined) | 1 | i
CCOC(=O)C1=NN(C(=O)c2cccc(Br)c2)C(O)(C(C)(C)C)C1 (centres undefined) | 22* | i
O=C(OCCCN=C1NS(=O)(=O)c2ccccc21)c1ccc([N+](=O)[O-])cc1 | 1.9 | i
Oc1ccc(/C=N/Nc2nc(N3CCCCCC3)nc(N3CCCCCC3)n2)c(O)c1 | nt | i
CCOC(=O)C1CCN(Cc2ccccn2)CC1 | nt | i
CN(Cc1ccccc1)C(=O)c1nc2ccccn2c1CN1CCc2sccc2C1 | -5.9 | -5.9*
CCC(C)(C)n1nnnc1C(c1cccc(C#N)c1)N1CCN(c2cc(C)ccc2C)CC1 (centres undefined) | -5.8 | -5.8*
COc1ccc(C)c2sc(N(CCCN(C)C)C(=O)c3ccc4c(c3)OCCO4)nc12 | nt | i
O=C(NC(=S)Nc1cccnc1)c1cc2ccccc2o1 | 8.1* | i
CCN(CC)c1ccc(/C=N/N2CCN(Cc3ccc(C)cc3)CC2)c(O)c1 | -6.2 | -6.2*
Cc1cc(=O)c(C(=O)O)nn1-c1ccccc1F | 0.05 | i
Oc1c(Cl)cc(Cl)cc1/C=N/Nc1ncc(Br)cn1 | nt | i
CCOC(=O)c1c(NC(=O)/C=C/C(=O)O)sc(C)c1-c1ccc(C(C)(C)C)cc1 | 7* | i
Cn1c(C(O)C(O)c2ccccc2)nc2ccccc21 (centres undefined) | 0.77 | i
O=C(CNC(=O)c1nc[nH]c1C(=O)N1CCc2ccccc2C1)OCc1ccccc1 | -5.6 | -5.6*
Cc1cc(OCC(=O)N2CCc3ccccc3C2)c(C)cc1Br | -6.1 | -6.1*
CC1CCCCC1NC(=O)c1cccc(S(=O)(=O)N2CCN(Cc3ccccc3)CC2)c1 (centres undefined) | 1.2 | i
Cc1ccc(CC2SC(N)=NC2=O)cc1 (centres undefined) | nt | i
COc1ccccc1N(CC(=O)NCCSc1ccccn1)S(=O)(=O)c1ccccc1 | nt | i
O=C(CCC(F)(F)F)N1CCCC(N2CCN(c3cccc(Cl)c3)CC2)C1 (centres undefined) | 1.3 | i
Cc1ccccc1OCc1nc2ccccc2[nH]1 | -6.6 | -6.6*
CCN(CC)S(=O)(=O)c1ccc(N2CCOCC2)c(NC(=O)CC(C)(C)C)c1 | nt | i
COc1ccc(S(=O)(=O)N2CCN(c3ccc(C)cc3C)CC2)cc1OC | nt | i
SMILES | KCNQ2 pot | KCNQ2 inh
Cc1cccc(Nc2nnc(SCC(=O)NC3CCCc4ccccc43)s2)c1C (centres undefined) | -5.9 | -5.9*
COc1ccccc1NS(=O)(=O)c1cc(C(=O)NCC(C)(C)N2CCOCC2)ccc1C | 6.7* | i
O=C(/C=C/c1cccs1)N1CCC2(CC1)Oc1ccc(Cl)cc1C(=O)C21CC(c2cccnc2)=NO1 (centres undefined) | -6.8 | -6.8*
Cc1cccc(/C=C2\Sc3ccc(C(=O)N4CCCCC4)cc3N(C)C2=O)c1 | nt | i
COc1cc2c(cc1OC)CN(C(=O)/C=C/c1cccs1)CC2 | nt | i
Cc1c[nH]c2cccc(OCC(CNC(C)(C)C)OC(=O)c3ccccc3)c12 (centres undefined) | nt | i
Cc1ccc(N(CC2CO2)S(=O)(=O)c2ccc(C)cc2)cc1 (centres undefined) | nt | i
CN(C)CCNc1ncnc2c1sc1nc(-c3ccccc3)c3c(c12)CCCC3 | -7.8 | -7.8*
Cn1cc([N+](=O)[O-])c(C(=O)NC2CCCCCC2)n1 | 0.26 | i
O=C(COc1ccc2c3c(c(=O)oc2c1)CCC3)N[C@@H](Cc1ccccc1)C(=O)O | 1.6 | i
CC1CCN(c2nc(CN3CCCCC3)nc3scc(-c4ccccc4)c23)CC1 | nt | i
OC(CNCC1CCCO1)Cn1c2ccc(Cl)cc2c2cc(Cl)ccc21 (centres undefined) | -7.6 | -7.6*
CCc1nc2ccccc2c(C(=O)Nc2cccc(C)c2)c1C | nt | i
CCc1noc(C)c1C(=O)N1CCCC1 | 0.57 | i
Cc1ccc(C(=O)N2N=C(CC(C)C)CC2(O)C(F)(F)F)o1 (centres undefined) | 0.68 | i
CCOC(=O)C1=C(C)NC(=S)NC1c1ccc(-c2ccc(Cl)cc2)o1 (centres undefined) | 7.8* | i

Screening data as filed in PubChem BioAssay.
